Unmarked numbers belong to inactive results. Inconclusive results are not listed. Where a call stands in place of a potency, no number is given. The source made the active and inactive calls. Unless noted, calls follow the shape of the full dose curve.
Experiments:
[1] = Nuclear factor erythroid 2-related factor 2/antioxidant responsive element (Nrf2/ARE) small molecule agonists: qHTS cell viability counter screen in human keratinocytes (AID 1919968; active = well fitted curve in the direction sought with a large enough effect in the repeat runs; an effect the other way counts as inactive or inconclusive; also: nearly all actives have a fitted effect of over 55% in size)
In short: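 CellTiter-Fluor fluorescence, read 1 h after reagent, gave viability in the same wells as the ARE-luciferase assay. KeratinoSens cells (1,500/well) had 23 h compound exposure at 37 C/5% CO2 following 5 h plating.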

[2] = Nuclear factor erythroid 2-related factor 2/antioxidant responsive element (Nrf2/ARE) small molecule agonists: luciferase reporter gene qHTS assay in human keratinocytes (AID 1919969); also: nearly all actives have a fitted effect of over 35% in size
[3] = biological target: Gonadotropin-releasing hormone receptor (Homo sapiens) (UniProt P30968); assay: Human gonadotropin-releasing hormone receptor (GnRHR) small molecule agonists, calcium flux assay in GnRHR-HEK293 cells (AID 1920063); also: nearly all actives have a fitted effect of over 35% in size
In short: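 Agonist mode: compounds at 15 concentrations, in triplicate, went onto calcium dye-loaded GnRHR-HEK293 cells. Intracellular calcium was then followed as 480/540 nm fluorescence at 1 s intervals over 3 min.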

[4] = biological target: KiSS-1 receptor (Homo sapiens) (UniProt Q969F8); assay: Human kisspeptin (KISS1R) small molecule agonists, calcium flux assay in KISS1R-HEK293 cells (AID 1920064; active = well fitted curve in the direction sought with a large enough effect in the repeat runs; an effect the other way counts as inactive or inconclusive)
In short: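 Agonist mode: intracellular calcium rise tracked at 1 s intervals over 3 min (480/540 nm) immediately after compound addition to dye-loaded KISS1R-HEK293 stable cells. Each compound tested at 15 concentrations in triplicate.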

[5] = G protein-coupled receptor (GPCR) small molecule agonists, calcium flux assay: HEK293 wild type cell line counter screen (AID 1920065)
In short: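 Calcium flux counter screen: compound added in agonist mode at 15 concentrations in triplicate to dye-loaded parental HEK293 cells. Fluorescence (480/540) read kinetically for 3 min; ATP served as positive control.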

[6] = p53 small molecule agonists, cell-based qHTS assay with human liver microsomes (AID 1963577)
In short: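 Compounds act here after metabolic activation: human liver microsomes and NADPH, both at 0.5 mg/mL final, were co-added to p53RE-bla cells. Incubation ran 16 h at 37 C, followed by LiveBLAzer detection.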

[7] = p53 small molecule agonists, cell-based qHTS assay with rat liver microsomes (AID 1963578)
In short: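 Read-out is beta-lactamase reporter fluorescence (LiveBLAzer, 2 h, room temperature, dark) in p53RE-bla cells treated 16 h at 37 C with compound, rat liver microsomes and NADPH, both 0.5 mg/mL final.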

[8] = p53 small molecule agonists, cell-based qHTS assay with human liver microsomes: qHTS cell viability counter screen (AID 1963579); also: nearly all actives have a fitted effect of over 45% in size
In short: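 Cells carrying the p53 response-element beta-lactamase reporter are treated for 16 h at 37 C with test compounds in the presence of human liver microsomes and NADPH (both 0.5 mg/mL final); ATP-based CellTiter-Glo luminescence then reports viability.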

[9] = p53 small molecule agonists, cell-based qHTS assay with rat liver microsomes: qHTS cell viability counter screen (AID 1963580); also: nearly all actives have a fitted effect of over 45% in size
In short: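 Cytotoxicity counter screen: intracellular ATP read by CellTiter-Glo luminescence in the p53 reporter wells. HCT-116 p53RE-bla cells were treated for 16 h at 37 C alongside rat liver microsomes and NADPH, each 0.5 mg/mL final.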

[10] = p53 small molecule agonists, cell-based qHTS assay: qHTS cell viability counter screen (AID 1963581); also: nearly all actives have a fitted effect of over 45% in size
In short: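 Counter screen read by CellTiter-Glo luminescence (ATP content, 30 min at room temperature), run in the same wells as the beta-lactamase reporter read. HCT-116 p53RE-bla cells saw compounds for 16 h at 37 C.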

[11] = p53 small molecule agonists, cell-based qHTS assay (AID 1963582; active = well fitted activation curve with a large enough effect in the signal ratio in the repeat runs, not every such curve was filed as active; the % refers to the signal ratio)
In short: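 Read-out is beta-lactamase FRET fluorescence after 2 h at room temperature with LiveBLAzer B/G substrate. p53 response element-bla cells were treated 16 h at 37 C with compounds in DMSO, added 5 h after seeding.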

[12] = biological target: 5-hydroxytryptamine receptor 2A (Homo sapiens) (UniProt P28223); assay: 5-hydroxytryptamine receptor 2A (HTR2A) small molecule antagonists, cell-based qHTS assay (AID 1963586); also: nearly all actives have a fitted effect of over 45% in size
In short: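 CHO cells stably expressing human HTR2A were plated for 18 h at 37 C, then loaded with calcium dye for 1 h. Compounds were preincubated 5 min at room temperature before DOI (4 nM solution) was added. Kinetic fluorescence was read for 3 min.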

[13] = biological target: 5-hydroxytryptamine receptor 2A (Homo sapiens) (UniProt P28223); assay: 5-hydroxytryptamine receptor 2A (HTR2A) small molecule agonists, cell-based qHTS assay (AID 1963587); also: nearly all actives have a fitted effect of over 30% in size
In short: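 Kinetic calcium-flux fluorescence (2 min, 1 sec intervals) after compound addition in agonist mode. HTR2A-CHO cells were cultured 18 h, then dye-loaded 1 h at 37 C.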

[14] = biological target: Muscarinic acetylcholine receptor M1 (Homo sapiens) (UniProt P11229); assay: Cholinergic receptor muscarinic 1 (CHRM1) small molecule antagonists, cell-based qHTS assay (AID 1963588); also: nearly all actives have a fitted effect of over 40% in size; also: potency is read from the fitted curve at half-maximal effect
In short: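 Compounds were tested at 15 concentrations in three independent runs. Dye-loaded CHRM1-CHO cells were exposed 5 min at room temperature before stimulation by acetylcholine added at 50nM. Intracellular calcium was read kinetically on FDSS for 3 min.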

[15] = biological target: Muscarinic acetylcholine receptor M1 (Homo sapiens) (UniProt P11229); assay: Cholinergic receptor muscarinic 1 (CHRM1) small molecule agonists, cell-based qHTS assay (AID 1963589); also: nearly all actives have a fitted effect of over 35% in size
In short: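 Agonist-mode calcium-flux screen: compounds at 15 concentrations, three independent runs, were pin-transferred onto dye-loaded human CHRM1-CHO cells. Fluorescence was then recorded kinetically every second over minutes.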

[16] = cAMP Responsive Elements (CRE) small molecule agonists, cell-based qHTS assay (AID 1963590)
In short: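 Agonist mode: compound added to CRE-bla HEK 293T cells (2,000/well, 18 h after plating) for 3 h at 37 C/5% CO2. Reporter activity detected via FRET beta-lactamase substrate, 2 h room-temperature loading.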

[17] = cAMP Responsive Elements (CRE) small molecule antagonists, cell-based qHTS assay (AID 1963591; active = well fitted inhibition curve with a large enough effect in the signal ratio in the repeat runs, not every such curve was filed as active; the % refers to the signal ratio)
In short: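 Antagonist mode: compounds are added alongside the adenylyl cyclase activator NKH477 (0.25 uM final) to CRE-bla HEK293T cells for 3 h. LiveBLAzer FRET substrate, 2 h at room temperature, reports bla expression.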

[18] = biological target: Beta-2 adrenergic receptor (Homo sapiens) (UniProt P07550); assay: Adrenergic beta2 receptor (ADRB2) small molecule antagonists, cell-based qHTS assay (AID 1963592); also: nearly all actives have a fitted effect of over 50% in size; also: potency is read from the fitted curve at half-maximal effect
In short: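 Assay format: CHO-ADRB2 cells, 18-20hr seeding at 37C/5% CO2, then compound plus 1nM isoproterenol agonist mix for 0.5hr RT. Homogeneous time-resolved fluorescence cAMP detection after 1hr, expressed as 665/615 nm ratio.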

[19] = biological target: D(2) dopamine receptor (Homo sapiens) (UniProt P14416); assay: Dopamine D2 receptor (DRD2) small molecule agonists, cell-based qHTS assay (AID 1963594); also: nearly all actives have a fitted effect of over 35% in size
In short: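 cAMP accumulation in DRD2-HEK293 cells measured by HTRF after 1 h detection; compounds added 10 min before NKH477 (200nM […]) forskolin-analogue stimulation, 30 min at room temperature, with Ro20-1724 present at 0.1 mM final.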

[20] = biological target: D(2) dopamine receptor (Homo sapiens) (UniProt P14416); assay: Dopamine D2 receptor (DRD2) small molecule antagonists, cell-based qHTS assay (AID 1963595; active = well fitted inhibition curve with a large enough effect in the signal ratio in the repeat runs, with a control signal flat; the % refers to the signal ratio)
In short: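 Cells were plated and grown for 24 h at 37 °C. Ro20-1724 (0.1 mM final) went in first, then compound for 10 min. NKH477 (200 nM) with quinpirole (12 nM) followed for 30 min at RT, then HTRF detection reagents for 1 h.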

Chain of Muscarinic acetylcholine receptor M1 (Homo sapiens) (P11229 whole entry, looked up): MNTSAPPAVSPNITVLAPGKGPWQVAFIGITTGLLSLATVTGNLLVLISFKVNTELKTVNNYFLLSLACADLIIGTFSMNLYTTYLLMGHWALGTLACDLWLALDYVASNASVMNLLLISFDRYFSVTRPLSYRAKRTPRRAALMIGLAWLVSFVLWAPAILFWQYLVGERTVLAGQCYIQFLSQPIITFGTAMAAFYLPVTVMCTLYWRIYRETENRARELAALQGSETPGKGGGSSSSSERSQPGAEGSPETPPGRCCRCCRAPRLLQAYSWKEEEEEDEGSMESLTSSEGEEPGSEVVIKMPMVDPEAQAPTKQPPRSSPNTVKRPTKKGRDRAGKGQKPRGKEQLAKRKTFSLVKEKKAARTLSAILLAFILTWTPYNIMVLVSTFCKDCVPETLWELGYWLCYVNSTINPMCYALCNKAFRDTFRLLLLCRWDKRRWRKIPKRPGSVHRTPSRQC
Chain of Gonadotropin-releasing hormone receptor (Homo sapiens) (P30968 whole entry, looked up): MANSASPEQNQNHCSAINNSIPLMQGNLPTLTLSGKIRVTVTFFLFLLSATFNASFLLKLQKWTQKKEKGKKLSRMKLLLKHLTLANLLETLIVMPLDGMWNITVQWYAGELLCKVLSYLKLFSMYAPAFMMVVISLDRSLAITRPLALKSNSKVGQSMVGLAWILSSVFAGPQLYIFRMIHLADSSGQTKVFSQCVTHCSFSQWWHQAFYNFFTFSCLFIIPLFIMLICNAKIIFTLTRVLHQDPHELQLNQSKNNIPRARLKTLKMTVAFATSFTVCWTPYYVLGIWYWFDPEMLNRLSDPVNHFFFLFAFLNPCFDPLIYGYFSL
Chain of D(2) dopamine receptor (Homo sapiens) (P14416 whole entry, looked up): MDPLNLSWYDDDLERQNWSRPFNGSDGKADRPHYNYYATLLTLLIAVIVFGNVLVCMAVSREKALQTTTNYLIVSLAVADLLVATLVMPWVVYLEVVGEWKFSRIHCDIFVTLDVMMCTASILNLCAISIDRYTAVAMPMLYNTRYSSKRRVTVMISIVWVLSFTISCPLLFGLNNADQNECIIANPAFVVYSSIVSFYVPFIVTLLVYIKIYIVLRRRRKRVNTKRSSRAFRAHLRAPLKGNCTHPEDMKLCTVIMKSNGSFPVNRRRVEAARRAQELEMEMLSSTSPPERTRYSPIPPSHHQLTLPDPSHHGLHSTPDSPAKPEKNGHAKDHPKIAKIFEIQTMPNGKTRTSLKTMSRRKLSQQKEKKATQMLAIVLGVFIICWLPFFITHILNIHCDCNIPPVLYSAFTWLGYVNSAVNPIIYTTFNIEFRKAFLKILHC
Chain of 5-hydroxytryptamine receptor 2A (Homo sapiens) (P28223 whole entry, looked up): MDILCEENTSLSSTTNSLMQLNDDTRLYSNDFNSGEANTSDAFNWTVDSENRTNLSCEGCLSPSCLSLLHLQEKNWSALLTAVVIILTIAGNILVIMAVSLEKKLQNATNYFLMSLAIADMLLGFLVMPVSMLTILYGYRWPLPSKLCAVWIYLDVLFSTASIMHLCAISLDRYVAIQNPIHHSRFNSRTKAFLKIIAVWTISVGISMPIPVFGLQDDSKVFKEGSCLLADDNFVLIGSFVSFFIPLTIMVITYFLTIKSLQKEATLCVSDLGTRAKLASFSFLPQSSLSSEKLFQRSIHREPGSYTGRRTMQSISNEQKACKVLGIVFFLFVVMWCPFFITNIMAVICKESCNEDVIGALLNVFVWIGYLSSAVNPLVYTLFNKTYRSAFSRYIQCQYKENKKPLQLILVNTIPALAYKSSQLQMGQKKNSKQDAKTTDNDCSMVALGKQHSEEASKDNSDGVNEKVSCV
Chain of Beta-2 adrenergic receptor (Homo sapiens) (P07550 whole entry, looked up): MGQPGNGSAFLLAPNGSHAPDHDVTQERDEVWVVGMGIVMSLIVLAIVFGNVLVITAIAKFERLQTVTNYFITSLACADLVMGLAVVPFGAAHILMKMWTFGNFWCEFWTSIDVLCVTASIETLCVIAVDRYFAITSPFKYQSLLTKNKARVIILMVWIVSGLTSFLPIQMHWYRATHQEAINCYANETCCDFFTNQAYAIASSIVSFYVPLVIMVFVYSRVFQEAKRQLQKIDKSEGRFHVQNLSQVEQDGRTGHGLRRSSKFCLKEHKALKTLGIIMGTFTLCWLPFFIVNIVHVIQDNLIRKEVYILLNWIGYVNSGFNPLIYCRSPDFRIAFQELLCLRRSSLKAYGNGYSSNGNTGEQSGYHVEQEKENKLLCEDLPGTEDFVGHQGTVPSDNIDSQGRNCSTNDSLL
Chain of KiSS-1 receptor (Homo sapiens) (Q969F8 whole entry, looked up): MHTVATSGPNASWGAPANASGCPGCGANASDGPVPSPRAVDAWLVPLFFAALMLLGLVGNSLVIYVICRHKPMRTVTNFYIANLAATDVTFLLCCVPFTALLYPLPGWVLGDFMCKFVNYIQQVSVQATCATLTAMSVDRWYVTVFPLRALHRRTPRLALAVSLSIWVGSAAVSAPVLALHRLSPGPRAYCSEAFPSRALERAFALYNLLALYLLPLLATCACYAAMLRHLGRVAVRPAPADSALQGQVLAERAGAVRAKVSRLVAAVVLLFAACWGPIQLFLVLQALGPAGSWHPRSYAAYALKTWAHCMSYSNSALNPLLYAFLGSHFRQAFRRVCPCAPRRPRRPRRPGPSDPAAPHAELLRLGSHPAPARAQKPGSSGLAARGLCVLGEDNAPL

Compound	Potency [1]	Potency [2]	Potency [3]	outcome [4]	outcome [5]	Potency [6]	Potency [7]	Potency [8]	Potency [9]	Potency [10]	Potency [11]	Potency [12]	Potency [13]	Potency [14]	Potency [15]	Potency [16]	Potency [17]	Potency [18]	Potency [19]	Potency [20]
C1OCOCO1	inactive	inactive	inactive	inactive	inactive	inactive	inactive	inactive	inactive	inactive	inactive	inactive	inactive	inactive	inactive	inactive	inactive	inactive	inactive	inactive
CC(C)=CCC/C(C)=C/CC/C(C)=C/CCC(=O)OC/C=C(\C)CCC=C(C)C	inactive	inactive	inactive	inactive	inactive	inactive	inactive	inactive	inactive	inactive	inactive	inactive	inactive	inactive	inactive	inactive	inactive	inactive	inactive	inactive
c1ccc(CCCc2ccccn2)cc1	inactive	inactive	inactive	inactive	inactive	inactive	inactive	inactive	inactive	inactive	inactive	inactive	inactive	inactive	inactive	inactive	inactive	inactive	inactive	inactive
CCC(C=O)CC	inactive	inactive	inactive	inactive	inactive	inactive	inactive	inactive	inactive	inactive	inactive	inactive	inactive	inactive	inactive	inactive	inactive	inactive	inactive	inactive
COc1ccccc1N1CCN(CCCNc2cc(=O)n(C)c(=O)n2C)CC1	inactive	inactive	inactive	inactive	inactive	inactive	inactive	inactive	inactive	inactive	inactive	inactive	inactive	10.3 µM (active)	inactive	inactive	inactive	13.3 µM (active)	–	inactive
CC(C)[N+](C)(C)CC(O)COc1cccc2ccccc12 (centres undefined)	inactive	inactive	inactive	inactive	inactive	inactive	inactive	inactive	inactive	inactive	inactive	inactive	inactive	inactive	inactive	inactive	inactive	15 µM (active)	inactive	inactive
CC(C)=CCCC(C)C=O (centres undefined)	inactive	inactive	inactive	inactive	inactive	inactive	inactive	inactive	inactive	inactive	inactive	inactive	inactive	inactive	inactive	inactive	inactive	inactive	inactive	inactive
